Values joined by “and” are separate entries in the source; they are usually repeats but may differ in a detail not shown here. Equal values may be shown once. Where a name gives a salt, the structure may show the parent alone.

In the assay the test system is K562. Put plainly: cell viability relative to vehicle control; higher = less cytotoxic. The settings on record: 10 µM; SRSF2 genotype: SRSF2 P95H/wt. The method in brief:
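CRISPR-edited SRSF2 P95 mutant and isogenic wild-type clones of four leukaemia lines were screened against Selleck bioactive, kinase and epigenetic probe libraries, with identity-inconsistent compounds removed. Compounds were acoustically dispensed into 384-well plates at a single 10 µM dose, with 2000 cells in 50 µL medium per well. After 48 h, supernatant was removed and CellTiter-Glo luminescence was read. Viability was expressed as percent of the on-plate DMSO vehicle control, analysed in Genedata Screener.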
In general, cell viability refers to a read-out of living cells in per cent, often relative to untreated cells. For the compound `NS(=O)(=O)c1cc2c(cc1Cl)N=CNS2(=O)=O` [Chlorothiazide], the cell viability is 100% and 94%.
Take `CC(C)CCCC(C)C1CCC2C3CCC4CC(O)CCC4(C)C3CCC12C` (stereo not given) [Dihydrocholesterol]: the cell viability was 93% and 100%.
For `CC(C)c1c(C(=O)Nc2ccccc2)c(-c2ccccc2)c(-c2ccc(F)cc2)n1CC[C@@H](O)C[C@@H](O)CC(=O)O` [Atorvastatin calcium (Lipitor)] the value was 67.2% and 88.5%; for `O=C1CCC(N2C(=O)c3ccccc3C2=O)C(=O)N1` (stereo not given) [Thalidomide], 92.1% and 86.8%; for `COc1ccc(C2=N[C@@H](c3ccc(Cl)cc3)[C@@H](c3ccc(Cl)cc3)N2C(=O)N2CCNC(=O)C2)c(OC(C)C)c1` [Nutlin-3], 91.4% and 99.4%.
For `CC1(C)C(O[C@@H]2OC[C@@H](O)[C@H](O)[C@H]2O)CC[C@]23CC24CC[C@]2(C)[C@@H]([C@@]5(C)CC[C@@H](C(C)(C)O)O5)[C@H](O)C[C@@]2(C)C4C[C@@H](O[C@@H]2O[C@H](CO)[C@@H](O)[C@H](O)[C@H]2O)C13` (stereo not given in full) [Astragaloside IV], the cell viability is 110% and 114%.
For `COC(=O)N[C@H](C(=O)N[C@@H](Cc1ccccc1)[C@@H](O)CN(Cc1ccc(-c2ccccn2)cc1)NC(=O)[C@@H](NC(=O)OC)C(C)(C)C)C(C)(C)C` [Atazanavir sulfate] the value was 97.1% and 109%.
As to `CCCCCCCC/C=C\CCCCCCCC(=O)OCC` [Ethyl Oleate], the cell viability was 101% and 94.1%.
Turning to `O=CC[C@@H](O)[C@H](O)[C@H](O)CO` [2-Deoxy-D-glucose], the cell viability was 104% and 94.5%.
Consider `C[S+](CC[C@H](N)C(=O)[O-])C[C@H]1O[C@@H](n2cnc3c(N)ncnc32)[C@H](O)[C@@H]1O` (stereo not given in full) [Ademetionine], for which the cell viability is 108% and 105%.

The record behind these values is the supplement of paper PMC10981050.
